Test results published in PubChem BioAssay (EPA / NIEHS).
Values joined by “and” are separate entries in the source; they are usually repeats but may differ in a detail not shown here. Equal entries are not always repeated. Some compounds were tested as several samples or in several runs, with calls that do not always agree. Active and inactive are the calls of the source. Rule for the calls: active = hit-call score of the fitted dose curve at least 0.9, where 1 is the maximum; inactive = score below 0.9.

Key:
[1] = read-out: Thrombomodulin, THBD (gene 7056); experiment: BSK_3C_Thrombomodulin: BioMAP Diversity Plus: 3C Assay for Thrombomodulin Biomarker Activity (AID 2283029); settings: primary human endothelial cells (HUVEC); actives raise or lower the signal
Outline: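 Endothelial cells from umbilical vein are dosed with test chemical and incubated 24 h. Thrombomodulin is then quantified by ELISA, with DMSO serving as negative control and activity baseline.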

[2] = read-out: Urokinase-type plasminogen activator receptor (uPAR), PLAUR (gene 5329); experiment: BSK_4H_uPAR: BioMAP Diversity Plus: 4H Assay for Urokinase-type plasminogen activator receptor (uPAR) Biomarker Activity (AID 2283030); settings: primary human endothelial cells (HUVEC); actives raise or lower the signal
Outline: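 uPAR level read by ELISA on HUVEC cultures (BioMAP 4H) 24 h post-dosing, analyzed for gain or loss relative to DMSO. Parallel SRB staining assessed overt cytotoxicity.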

[3] = read-out: Vascular endothelial growth factor receptor 2 (Homo sapiens) (UniProt P35968); experiment: BSK_4H_VEGFRII: BioMAP Diversity Plus: 4H Assay for Vascular endothelial growth factor receptor 2 (VEGFR2) Biomarker Activity (AID 2283031); settings: primary human endothelial cells (HUVEC); actives raise or lower the signal;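 for AC50: cell-surface VEGFR2 protein level quantified by ELISA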
Outline: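 Measured by ELISA after 24 h of compound treatment: VEGFR2 on primary human umbilical vein endothelial cells, fitted in both directions relative to DMSO. Parallel cultures received SRB staining (560 nm) for overt cytotoxicity.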

[4] = read-out: Human Leukocyte Antigen - DR isotype (HLADR), HLA-DRA (gene 3122); experiment: BSK_BE3C_HLADR: BioMAP Diversity Plus: BE3C Assay for Human Leukocyte Antigen - DR isotype (HLADR) Biomarker Activity (AID 2283032); settings: primary human bronchial epithelial cells; actives raise or lower the signal
Outline: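 Chemicals are dosed onto BE3C bronchial epithelial cultures of human origin and left 24 h. HLA-DR is then measured by ELISA, and the endpoint is fitted in both directions using DMSO as the activity baseline.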

[5] = read-out: Vascular cell adhesion molecule 1 (VCAM1), VCAM1 (gene 7412); experiment: BSK_4H_VCAM1: BioMAP Diversity Plus: 4H Assay for Vascular cell adhesion molecule 1 (VCAM1) Biomarker Activity (AID 2283033); settings: primary human endothelial cells (HUVEC); actives raise or lower the signal;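 for outcome: cell-surface VCAM-1 protein measured by ELISA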
Outline: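 Chemicals are added to primary human umbilical vein endothelial cells. After 24 h, VCAM-1 levels are measured by ELISA. Values come from bidirectional fitting referenced to DMSO.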

[6] = read-out: Interferon-gamma inducible Protein 10 (IP10), CXCL10 (gene 3627); experiment: BSK_BE3C_IP10: BioMAP Diversity Plus: BE3C Assay for Interferon-gamma inducible Protein 10 (IP10) Biomarker Activity (AID 2283034); settings: primary human bronchial epithelial cells; actives raise or lower the signal
Outline: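 IP-10 quantified by ELISA serves as the endpoint. Cells: primary human bronchial epithelium, read 24 h after compound addition. Activity is derived by bidirectional fitting with DMSO as negative control.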

[7] = read-out: Monokine induced gamma interferon (MIG), CXCL9 (gene 4283); experiment: BSK_BE3C_MIG: BioMAP Diversity Plus: BE3C Assay for Monokine induced gamma interferon (MIG) Biomarker Activity (AID 2283035); settings: primary human bronchial epithelial cells; actives raise or lower the signal;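 for outcome: MIG protein measured by ELISA in BE3C cultures after 24 h of dosing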
Outline: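 ELISA quantified MIG after 24 h exposure of primary bronchial epithelial cultures, analysed in both directions relative to DMSO. Cytotoxicity tracked in parallel cultures by sulforhodamine B staining.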

[8] = read-out: Transforming growth factor beta 1 (TGFb1), TGFB1 (gene 7040); experiment: BSK_BE3C_TGFb1: BioMAP Diversity Plus: BE3C Assay for Transforming growth factor beta 1 (TGFb1) Biomarker Activity (AID 2283036;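 for outcome: TGF-b1 protein level measured by ELISA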); settings: primary human bronchial epithelial cells; actives raise or lower the signal
Outline: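 Bronchial epithelial primary cells are treated with test chemical, then TGF-b1 is quantified by ELISA after 24 hours. Values derive from bidirectional fitting against DMSO, with cytotoxicity checked by SRB staining in parallel cultures.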

[9] = read-out: Plasminogen activator inhibitor-1 (PAI1), SERPINE1 (gene 5054); experiment: BSK_BE3C_PAI1: BioMAP Diversity Plus: BE3C Assay for Plasminogen activator inhibitor-1 (PAI1) Biomarker Activity (AID 2283037); settings: primary human bronchial epithelial cells; actives raise or lower the signal
Outline: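 Values derive from bidirectional fitting against DMSO baseline of PAI-1 levels, measured by ELISA in human bronchial epithelial cells 24 h after compound addition.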

[10] = read-out: urokinase plasminogen activator (uPA), PLAU (gene 5328); experiment: BSK_BE3C_uPA: BioMAP Diversity Plus: BE3C Assay for urokinase plasminogen activator (uPA) Biomarker Activity (AID 2283038); settings: primary human bronchial epithelial cells; actives raise or lower the signal;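 for outcome: uPA protein level quantified by ELISA in cell cultures; uPA read one day after compound addition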
Outline: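 ELISA for uPA on human primary bronchial epithelial cultures 24 h post-treatment, gain or loss against DMSO. Parallel SRB staining (0.1% after 10% TCA fixation, 560 nm) assessed overt cytotoxicity.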

Row | Compound | outcome [1] | outcome [2] | outcome [3] | outcome [4] | outcome [5] | outcome [6] | outcome [7] | outcome [8] | outcome [9] | outcome [10] | AC50 [2] | AC50 [4] | AC50 [5] | AC50 [6] | AC50 [7] | AC50 [8] | AC50 [9] | AC50 [10] | AC50 [3] | AC50 [1]
1 | O=C(NC(=O)c1cc(F)c(F)cc1Cl)Nc1cc(F)ccc1N1CCC(C(=O)O)CC1 | inactive | inactive | inactive | inactive | inactive | inactive | inactive | inactive | inactive | inactive | – | – | – | – | – | – | – | – | – | –
2 | ClC1=C(Cl)[C@]2(Cl)[C@@H]3[C@H]4C[C@H]([C@@H]5O[C@H]45)[C@@H]3[C@@]1(Cl)C2(Cl)Cl | inactive | inactive | inactive | inactive | inactive | inactive | inactive | inactive | inactive | inactive | – | – | – | – | – | – | – | – | – | –
3 | Cc1ccccc1[N+](=O)[O-] | inactive | – | inactive | inactive | inactive | inactive | inactive | inactive | inactive | inactive | – | – | – | – | – | – | – | – | – | –
4 | CC(C)C(=O)OCC(C)(C)C(OC(=O)C(C)C)C(C)C (stereo not given) | inactive | inactive | inactive | inactive | inactive | inactive | inactive | inactive | inactive | inactive | – | – | – | – | – | – | – | – | – | –
5 | CCCCCCCCCc1ccc(O)cc1 | inactive | – | – | – | – | – | – | – | – | – | 16.9 µM (active) | 13.6 µM (active) | 15.8 µM (active) | 13.1 µM (active) | 18.5 µM (active) | 16.4 µM (active) | 15.7 µM (active) | 15.1 µM (active) | – | –
6 | CC(c1ccc(O)cc1)(c1ccc(O)cc1)c1ccc(O)cc1 | inactive | – | inactive | – | – | – | – | – | – | – | 30.8 µM (active) | 2.08 µM (active) | 24 µM (active) | 2.57 µM (active) | 2.2 µM (active) | 1.92 µM (active) | 3.29 µM (active) | 3.25 µM (active) | – | –
7 | C=CC(N)=O | inactive | inactive | inactive | inactive | inactive | inactive | inactive | inactive | inactive | inactive | – | – | – | – | – | – | – | – | – | –
8 | Cc1ccccc1O | inactive | inactive | inactive | inactive | inactive | inactive | inactive | inactive | inactive | inactive | – | – | – | – | – | – | – | – | – | –
9 | CN(C)c1nc(=O)n(C2CCCCC2)c(=O)n1C | inactive | inactive | inactive | inactive | inactive | inactive | inactive | inactive | inactive | inactive | – | – | – | – | – | – | – | – | – | –
10 | ClC1=C(Cl)[C@]2(Cl)[C@@H]3[C@@H](Cl)[C@H]4O[C@H]4[C@@H]3C1(Cl)C2(Cl)Cl | inactive | inactive | inactive | inactive | inactive | inactive | inactive | inactive | inactive | inactive | – | – | – | – | – | – | – | – | – | –
11 | O=C(O)C(F)(F)C(F)(F)C(F)(F)C(F)(F)C(F)(F)C(F)(F)C(F)(F)C(F)(F)C(F)(F)F | inactive | – | inactive | – | – | – | – | – | – | inactive | – | 11.1 µM (active) and 9.13 µM (active) and 11.4 µM (active) | 33.8 µM (active) and 46.9 µM (active) and 46 µM (active) | 9.39 µM (active) and 8.59 µM (active) and 8.35 µM (active) | 28.6 µM (active) and 26.9 µM (active) and 12.7 µM (active) | 10 µM (active) | 14.2 µM (active) and 14.4 µM (active) and 12.8 µM (active) | 16.1 µM (active) and 7.94 µM (active) | 43.2 µM (active) and 55.4 µM (active) | –
12 | NS(=O)(=O)C(F)(F)C(F)(F)C(F)(F)C(F)(F)C(F)(F)C(F)(F)C(F)(F)C(F)(F)F | inactive | – | inactive | – | – | – | inactive | – | – | inactive | – | 5.61 µM (active) and 37.8 µM (active) and 37.6 µM (active) | 32.1 µM (active) and 50.1 µM (active) and 46 µM (active) | 10.2 µM (active) and 27 µM (active) and 23.1 µM (active) | 58.2 µM (active) and 54.8 µM (active) | 10.5 µM (active) | 10.4 µM (active) and 17.1 µM (active) and 15.5 µM (active) | 47.3 µM (active) and 55.1 µM (active) | 28.5 µM (active) and 30 µM (active) | 10.9 µM (active) and 16.4 µM (active)
13 | CCCCCCOC(=O)c1ccccc1C(=O)OCCCCCC | inactive | – | inactive | inactive | inactive | inactive | inactive | inactive | inactive | inactive | – | – | – | – | – | – | – | – | – | –
14 | Oc1ccc(Cl)cc1Cl | inactive | inactive | inactive | inactive | inactive | inactive | inactive | inactive | inactive | inactive | – | – | – | – | – | – | – | – | – | –
15 | Cc1cccc([N+](=O)[O-])c1 | inactive | inactive | – | inactive | inactive | inactive | inactive | inactive | inactive | inactive | – | – | – | – | – | – | – | – | – | –
16 | CCOP(=S)(OCC)SCSC(C)(C)C | inactive | inactive | inactive | inactive | inactive | inactive | inactive | inactive | inactive | inactive | – | – | – | – | – | – | – | – | – | –
